The campaign covered roughly 310,000 compounds. About 17,000 (5.5%) were called active. A call without a number means that no potency is given here. Another 11% or so got no clear call; they are omitted. Calls come from the whole dose curve; as a rule, active = well fitted inhibition curve with a large enough effect; inconclusive = small, poorly fitted or top-dose-only effect, or effect the other way; inactive = no such curve, though single readings can be large or run the other way. Many of the other results were omitted from the sample, so actives are more common in it than they were.

Here are results for 112 molecules from PubChem BioAssay AID2551 (National Center for Advancing Translational Sciences (NCATS), 2010).
Potency is the fitted concentration of half-maximal effect.

Sequence of Nuclear receptor ROR-gamma (Mus musculus) (P51450 whole entry, looked up, the tested form may be a part): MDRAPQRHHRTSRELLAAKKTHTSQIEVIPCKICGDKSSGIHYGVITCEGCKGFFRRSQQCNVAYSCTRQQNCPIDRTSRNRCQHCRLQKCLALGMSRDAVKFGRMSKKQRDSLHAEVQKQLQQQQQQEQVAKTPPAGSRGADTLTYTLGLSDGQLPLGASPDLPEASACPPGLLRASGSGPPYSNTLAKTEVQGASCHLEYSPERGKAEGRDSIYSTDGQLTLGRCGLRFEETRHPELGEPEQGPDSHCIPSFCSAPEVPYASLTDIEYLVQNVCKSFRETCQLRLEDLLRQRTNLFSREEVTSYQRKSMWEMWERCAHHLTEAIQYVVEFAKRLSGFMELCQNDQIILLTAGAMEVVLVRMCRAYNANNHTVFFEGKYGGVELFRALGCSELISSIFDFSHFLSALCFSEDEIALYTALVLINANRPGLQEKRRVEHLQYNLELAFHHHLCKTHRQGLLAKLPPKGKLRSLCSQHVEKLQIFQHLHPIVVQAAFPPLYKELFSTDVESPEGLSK

In the assay the target is Nuclear receptor ROR-gamma (Mus musculus) (UniProt P51450). In words: qHTS for inhibitors of ROR gamma transcriptional activity. Note: nearly all actives have a fitted effect of over 60% in size. The note with it: Drosophila S2 Gal4-RORgamma UAS-luciferase reporter, 20 h; series mostly up to 53.6 µM. The method in brief:
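Stably transfected Drosophila Schneider cells are the test system, with ROR gamma fused to Gal4 and luciferase under UAS control; luminescence is read after 20 hr of 700 uM copper sulfate induction at ambient temperature.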
(In general: qHTS replaces the single test concentration by a dilution series.)
`O=C(Nc1ccc([N+](=O)[O-])cc1)OCCc1ccccn1`: the Potency result is “inactive”.

Turning to `CCC(C)(C)C1CCC(=NNC(=O)c2ccc(Br)o2)CC1` (configuration not stated), the Potency is 11.2 µM (active).

Take `Brc1ccc(-c2csc(N/N=C/c3cccnc3)n2)cc1`: the Potency entry is “inactive”.

For the molecule `COc1ccc(NC(=O)CCCNC(=O)Cn2cnc3sc4c(c3c2=O)CCCC4)cc1OC`, the Potency entry was “inactive”.

Turning to `N#CC1=C(N)Oc2[nH]c(=S)[nH]c(=O)c2C12C(=O)Nc1ccccc12` (configuration not stated), the Potency result was “inactive”.

With `Cn1c(=O)c2ccccc2n(CC(=O)Nc2ccc3c(c2)OCCO3)c1=O`, the Potency entry is “inactive”.

On to `CCn1nc(C)c(CNC(=O)C2CCC(=O)N(Cc3cccc(F)c3)C2)c1C` (configuration not stated), for which the Potency entry was “inactive”.

As for `Cc1oc2c(c1C(=O)N1CCOCC1)C(=O)c1ccccc1C2=O`, the Potency was 3.98 µM (active).

`CSCc1nnc(NC(=O)c2ccc(S(=O)(=O)N3CCCCC3C)cc2)o1` (configuration not stated): the Potency is 1 µM (active).

In the case of `CCN(CC)C(=O)COc1coc(CN2CCN(Cc3ccccc3)CC2)cc1=O`, the Potency entry was “inactive”.

As to `CCOc1ccc(-n2c(O)c(/C=N/Nc3nnc(C)c(=O)[nH]3)c3ccccc3c2=O)cc1`, the Potency entry was “inactive”.

As to `O=c1[nH]c(-c2cccs2)nc2ccccc12`, the Potency entry was “inactive”.

`C/C(=N\N(C)C)c1ccc(OCCOc2ccc([N+](=O)[O-])cc2)cc1`: the Potency entry was “inactive”.

For `COc1ccc(OC)c(C(C)NC(=S)Nc2ccc(S(=O)(=O)Nc3ncccn3)cc2)c1` (configuration not stated), the Potency entry was “inactive”.

For `Clc1ccc(CSc2nnc(/C=C/c3ccccc3)o2)c(Cl)c1`, the Potency entry was “inactive”.

Take `O=C(CCn1c(=S)[nH]c2cc3c(cc2c1=O)OCO3)NCc1ccc(Cl)cc1`: the Potency entry is “inactive”.

Turning to `COc1cc(C(C(=O)NC2CCCC2)N(C(=O)c2ccco2)c2ccccc2C(C)=O)cc(OC)c1OC` (configuration not stated), the Potency result is “inactive”.

Take `O=C(Cc1ccccc1)NC(=S)Nc1ccc(N2CCCCC2)cc1`: the Potency was 2.24 µM (active).

With `Cc1n[nH]c(=O)n1-c1ccc(Oc2ccccc2)cc1`, the Potency was 2.82 µM (active).

`Cc1cccc(NC(=O)c2ccc(OCC(=O)NCc3ccccc3)cc2)c1C`: the Potency entry is “inactive”.

For the molecule `COc1ccccc1NC(=O)/C=C/C(N)=O`, the Potency was 4.47 µM (active).

On to `CCCCc1nc2cc(C(=O)NCCc3cnn(C)c3)ccc2o1`, for which the Potency result is “inactive”.

Regarding `Cc1ccc(-c2ccnc3[nH]n(-c4ccccc4)c(=O)c23)cc1`, the Potency entry is “inactive”.

As to `S=C(NCCC1=CCCCC1)Nc1ccccc1`, the Potency was 1.78 µM (active).

`CCOC(=O)c1c(S(=O)(=O)Nc2ccc(CN3CCC(C)CC3)cc2)c(C)n(C)c1C`: the Potency result is “inactive”.

As to `CC(C)Cn1c(=O)c2ccccc2n2c(CCC(=O)NCc3ccccn3)nnc12`, the Potency result is “inactive”.

Take `COc1ccc(C/C(N)=N/OC(=O)c2ccco2)cc1OC`: the Potency result was “inactive”.

With `O=C(N/N=C/c1ccc([N+](=O)[O-])cc1)c1c[nH]c2ccccc12`, the Potency result is “inactive”.

Turning to `COc1ccc(N(C)C(=O)C2CCN(S(=O)(=O)c3cccc4nsnc34)CC2)cc1`, the Potency entry was “inactive”.

Turning to `N#Cc1ccccc1NC(=O)c1ccc2c(c1)OCO2`, the Potency entry was “inactive”.

For the molecule `Cc1ccc(C(=O)NCC(=O)NCc2cc(=O)n(C)c(=O)n2C)cc1`, the Potency entry is “inactive”.

Consider `Nc1nonc1-n1nnc(C(=O)N/N=C/c2cc(Br)ccc2O)c1CSC1=NCCS1`, for which the Potency is 3.16 µM (active).

On to `Cn1c(-c2ccco2)nc2cc3ccccc3cc21`, for which the Potency was 6.31 µM (active).

As for `Cc1ccc(C(=O)NC23CC4CC(CC(C4)C2)C3)c(Cl)c1`, the Potency result was “inactive”.

As to `COCCn1c(C)cc(C(=O)CSc2ncnc3sc4c(c23)CCC4)c1C`, the Potency entry was “inactive”.

`COc1cc(NC(=O)CN2C(=O)NC(C)(c3ccc(OC(F)F)cc3)C2=O)cc(OC)c1OC` (configuration not stated): the Potency entry is “inactive”.

In the case of `COc1ccccc1-n1nnnc1S(=O)(=O)Cc1ccc(Cl)cc1`, the Potency was 11.2 µM (active).

Turning to `O=S(=O)(NCC1CC1)c1ccc(F)c(Cl)c1`, the Potency entry was “inactive”.

In the case of `COc1ccc2c(c1)SC(C)CC2=O` (configuration not stated), the Potency entry was “inactive”.

`CCOC(=O)c1cc2cc3ccccc3cc2oc1=O`: the Potency entry is “inactive”.

Take `O=C(CN1C(=O)/C(=C\c2ccccc2F)SC1=S)Nc1nc2ccccc2s1`: the Potency was 11.2 µM (active).

On to `S=C(NCc1cccnc1)Nc1ccc(Cl)cc1Cl`, for which the Potency entry is “inactive”.

On to `COc1cc(Cl)c(C)cc1NC(=O)CN1CCCCCC1`, for which the Potency entry was “inactive”.

For `Cc1ccc(N(CC(=O)NC2CCCCC2)C(=O)CCCC(=O)Nc2ccccn2)c(C)c1`, the Potency entry is “inactive”.

For `O=C(Nc1cccc(NC(=O)c2cccc(F)c2)c1)c1ccccc1`, the Potency entry was “inactive”.

As for `COc1ccc(CC(=O)Nc2ccccc2NC(=O)c2ccco2)cc1OC`, the Potency result is “inactive”.

In the case of `O=C(O)c1ccccc1-c1ccccc1C(=O)NCCc1ccccc1`, the Potency entry is “inactive”.

Consider `Cc1ccccc1NC(=S)Nc1cccc([N+](=O)[O-])c1`, for which the Potency result was “inactive”.

In the case of `Oc1ccc2ccccc2c1C=Nc1ccccc1`, the Potency result was “inactive”.

`CCn1c(CNC(=O)c2cc(OC)c(OC)c(OC)c2)cc2cc(C)ccc21`: the Potency result is “inactive”.

For the molecule `Oc1c(CN2CCN(c3ccc(F)cc3)CC2)cc(Cl)c2cccnc12`, the Potency was 0.562 µM (active).

Consider `O=C(CSCc1ccccc1Cl)NNC(=O)c1ccccc1`, for which the Potency result is “inactive”.

For `COc1cc(Br)c(-c2sc(Nc3ccccc3)n[n+]2-c2ccccc2)cc1OC`, the Potency is 11.2 µM (active).

For `Oc1ccc(/C=N/NC2=NCCCCC2)c(O)c1`, the Potency was 11.2 µM (active).

With `CSc1cccc(NC(=O)CSc2ccccc2)c1`, the Potency entry is “inactive”.

Turning to `CC(=O)N1c2ccc(S(=O)(=O)N3CCC(C(=O)N4CCN(c5ccccc5)CC4)CC3)cc2CC1C` (configuration not stated), the Potency result was “inactive”.

Regarding `COc1ccc(C(=O)NC2CC(C)(C)Cc3c2cnn3-c2ccccc2)c(OC)c1` (configuration not stated), the Potency entry was “inactive”.

Consider `CCN(CC)S(=O)(=O)c1ccc(N2CC(C(=O)NCc3cccnc3)CC2=O)cc1` (configuration not stated), for which the Potency result was “inactive”.

On to `Cc1ccc(CNC(=O)Cc2cn(C)c3ccccc23)cc1`, for which the Potency entry is “inactive”.

As to `CSc1nc2sc3c(c2c(=O)[nH]1)CCc1ccccc1-3`, the Potency result is “inactive”.

`CCC(C(=O)NCCC(C)C)N(Cc1ccccc1Cl)C(=O)c1snc(C(N)=O)c1N` (configuration not stated): the Potency result is “inactive”.

On to `O=C(Cc1cccs1)N/N=C/c1ccc(OCc2ccccc2)cc1`, for which the Potency result is “inactive”.

As to `O=C(O)c1ccc(/C=N/Nc2nc(N3CCCCC3)nc(N3CCCCC3)n2)cc1`, the Potency entry was “inactive”.

For the molecule `O=C(O)CCCc1ccccc1`, the Potency result is “inactive”.

Take `COC(=O)c1ccc(/C=N/NC(=O)C(=O)N2CCCCCC2)cc1`: the Potency result was “inactive”.

As to `COc1ccc(NC(=O)CCCN2C(=O)C(c3ccccc3)Oc3cccnc32)cc1` (configuration not stated), the Potency result was “inactive”.

In the case of `Cc1ccc(C(=O)N(CC(=O)NC2CCCC2)c2ccc(F)cc2)s1`, the Potency entry was “inactive”.

For the molecule `COc1ccc(-c2c(-c3ccc(OC)cc3O)nc(C)nc2C(F)(F)F)cc1`, the Potency entry was “inactive”.

Consider `CCOc1ccccc1NC(=O)CCc1nnc2ccc(NCc3ccco3)nn12`, for which the Potency entry is “inactive”.

On to `CC(C)(C)C1CCC(=NNC(=O)c2cc(-c3ccccc3)n[nH]2)CC1` (configuration not stated), for which the Potency is 11.2 µM (active).

On to `O=S(=O)(NCCc1ccc(Cl)cc1)c1cccs1`, for which the Potency entry is “inactive”.

Turning to `COc1ccc(OC)c(-c2csc(-c3cccs3)n2)c1`, the Potency entry was “inactive”.

With `O=C(OC1CCOC1=O)c1ccc(-c2nc3ccccc3s2)s1` (configuration not stated), the Potency was 3.55 µM (active).

For `COc1ccccc1N(CC(=O)N/N=C(\C)c1ccccc1O)S(=O)(=O)c1ccc(C)cc1`, the Potency is 0.562 µM (active).

On to `COc1ccc(C(=O)C2CCCN(S(=O)(=O)c3cccc(C)c3)C2)c(C)c1` (configuration not stated), for which the Potency result was “inactive”.

As to `CCCCCc1c(C)nc(N2CCN(Cc3ccc4c(c3)OCO4)CC2)[nH]c1=O`, the Potency result is “inactive”.

As to `COc1ccc(OCC(=O)NNC(=O)c2ccc(-c3ccccc3)cc2)cc1`, the Potency entry is “inactive”.

Regarding `O=C(Cc1cc(=O)[nH][nH]1)N/N=C/c1ccccc1[N+](=O)[O-]`, the Potency entry is “inactive”.

Turning to `C/C(=N\NC(=O)Cc1ccc(Cl)cc1)c1ccccn1`, the Potency was 0.398 µM (active).

For the molecule `O=C(COc1ccc(S(=O)(=O)Nc2cccc(C(F)(F)F)c2)cc1)N1CCOCC1`, the Potency result is “inactive”.

Take `Cc1cc(=O)[nH]c(N/N=C/c2ccc3c(c2)OCCO3)n1`: the Potency result is “inactive”.

As to `COc1ccc(C)cc1S(=O)(=O)Nc1cccc(Cl)c1Cl`, the Potency entry was “inactive”.

In the case of `COc1ccccc1NC(=O)c1ccc(C)s1`, the Potency result is “inactive”.

Consider `CCN1CCCC1CNC(=O)c1cc2cc(OC)c(OC)cc2[nH]1` (configuration not stated), for which the Potency result was “inactive”.

Turning to `COCCNc1nc(-n2nc(C)cc2C)nc2sc3c(c12)CCCC3`, the Potency is 0.562 µM (active).

Regarding `CCOc1ncccc1C(=O)OCc1cn2cc(Cl)ccc2n1`, the Potency entry is “inactive”.

In the case of `COc1ccc(CCNC(=O)CSCc2ccc(Br)cc2)cc1OC`, the Potency result is “inactive”.

As for `CC(C(=O)N1CCN(c2ccccc2F)CC1)c1ccc([N+](=O)[O-])cc1` (configuration not stated), the Potency entry is “inactive”.

Consider `Cc1ccnc(NC(=O)c2ccco2)n1`, for which the Potency entry was “inactive”.

As to `COc1ccc(-c2cn[nH]c2-c2ccc(OC)cc2)cc1`, the Potency result was “inactive”.

In the case of `Cc1nc2sc(C(c3ccco3)N3CCOCC3)c(O)n2n1` (configuration not stated), the Potency result is “inactive”.

In the case of `Cc1ccn(CC(=O)N2N=C(C(F)F)CC2(O)C(F)F)n1` (configuration not stated), the Potency result was “inactive”.

In the case of `Cc1ccc(OCC(=O)NCCCNC(=O)c2ccco2)cc1C`, the Potency entry is “inactive”.

For the molecule `O=C(CCc1nnc2ccc(NCc3ccco3)nn12)Nc1cc(F)ccc1F`, the Potency result was “inactive”.

`CSc1nnc2ccc(-c3ccc(C)cc3)nn12`: the Potency result was “inactive”.

For `COCCNC(=S)N/N=C/c1c(C)[nH]c2ccccc12`, the Potency is 11.2 µM (active).

Take `Cc1ccc2c(C)c(C(=O)N(C)Cc3ccncn3)oc2c1C`: the Potency entry is “inactive”.

Regarding `COc1ccc(C(=O)Nc2ccc(N3CCC(C)CC3)cc2)cc1Br`, the Potency entry was “inactive”.

In the case of `Cc1nn(-c2ccccc2)c(Cl)c1/C=N/NC(=O)c1nn(C)cc1[N+](=O)[O-]`, the Potency result is “inactive”.

As to `COC(=O)c1ccc2c(=O)n(CC3CCCO3)c(=S)[nH]c2c1` (configuration not stated), the Potency is 2.82 µM (active).

`CCCc1cc(=O)[nH]c(SCC(=O)OCc2ccccc2)n1`: the Potency entry is “inactive”.

As to `CCOC(=O)C1CCN(S(=O)(=O)c2ccc3c(c2)N(C(C)=O)CCO3)CC1`, the Potency entry was “inactive”.

For `COc1ccc(CS(=O)/C(Cl)=C(/Cl)C(=O)Nc2ccc(OC)nc2)cc1` (configuration not stated), the Potency was 1.12 µM (active).

With `CC(=O)c1nn(-c2cccc(C(F)(F)F)c2)c(=O)[nH]c1=O`, the Potency result was “inactive”.

For `COc1cccc(OC)c1C(=O)NC(=S)Nc1ccc(N2CCOCC2)c(Cl)c1`, the Potency was 8.91 µM (active).

With `COc1ccc(-c2noc(C(C)NS(=O)(=O)c3ccc(NC(C)=O)cc3)n2)cc1` (configuration not stated), the Potency entry is “inactive”.

For the molecule `COCCCNC(=S)N1CCN(c2nc(-c3cccc(OC)c3)cs2)CC1`, the Potency result was “inactive”.

On to `CCc1ccc(CNC(=O)C2CCCN(c3nc4ccccc4o3)C2)cc1` (configuration not stated), for which the Potency entry is “inactive”.

For `CCOC(=O)c1c(-c2ccccc2)csc1NC(=S)NC(=O)c1ccccc1`, the Potency is 2.82 µM (active).

Consider `Cn1cc(CCC(=O)NC2CC2)c2ccccc21`, for which the Potency result was “inactive”.

As for `Cc1cc(=O)oc2c3c(cc(OCC(=O)N[C@H](C(=O)O)c4ccccc4)c12)OC(C)(C)CC3`, the Potency result is “inactive”.

On to `Cn1c(COc2ccc(Cl)cc2)nc2ccccc2c1=O`, for which the Potency entry is “inactive”.
